# Assay results as given in PubChem BioAssay (NCATS).
# The source made the active and inactive calls. Calls come from the whole dose curve; as a rule, active = well fitted curve in the direction sought with a large enough effect; inactive = no such curve, though single readings can be large or run the other way.
# Target: Alpha-galactosidase (Coffea arabica) (UniProt Q42656)
# Test: Counterscreen for Glucocerebrosidase Inhibitors: qHTS Assay for Coffee Bean alpha-Galactosidase at pH 5.9 (AID 998)
# Details: coffee bean alpha-galactosidase enzyme assay; series mostly up to 76.9 µM
# In short: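 In 50 mM citric acid pH 5.9 with 0.005% Tween-20, coffee bean enzyme hydrolyses 80 uM 4-MU alpha-D-galactopyranoside over 20 min at RT. Activity is normalized to controls; AC50 comes from Hill-modelled concentration-response data.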
# Alpha-galactosidase (Coffea arabica), sequence (Q42656 whole entry, looked up): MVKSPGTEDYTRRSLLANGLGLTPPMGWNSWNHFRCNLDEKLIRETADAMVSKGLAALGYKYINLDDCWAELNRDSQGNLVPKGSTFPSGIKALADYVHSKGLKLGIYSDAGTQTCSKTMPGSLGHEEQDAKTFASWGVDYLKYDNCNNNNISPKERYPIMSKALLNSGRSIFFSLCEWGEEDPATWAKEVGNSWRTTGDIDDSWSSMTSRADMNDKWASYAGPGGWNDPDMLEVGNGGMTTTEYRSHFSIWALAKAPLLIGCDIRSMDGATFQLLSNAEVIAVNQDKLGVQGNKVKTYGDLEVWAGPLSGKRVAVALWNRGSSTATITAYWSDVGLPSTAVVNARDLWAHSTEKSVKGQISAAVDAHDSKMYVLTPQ
row,Structure (SMILES),outcome
1,NC(=O)NO,inactive
2,Cc1[nH]c(=O)c(C#N)cc1-c1ccncc1,inactive
3,O=C1CCc2cc(OCCCCc3nnnn3C3CCCCC3)ccc2N1,inactive
4,Cc1cn[nH]c1,inactive
5,CN1CCC[C@@H]1CCO[C@](C)(c1ccccc1)c1ccc(Cl)cc1,inactive
6,CN1CCN(CCCN2c3ccccc3Sc3ccc(Cl)cc32)CC1,inactive
7,CC(C)[N+](C)(CCOC(=O)C1c2ccccc2Oc2ccccc21)C(C)C,inactive
8,O=C(CCCN1CCC(O)(c2ccc(Cl)cc2)CC1)c1ccc(F)cc1,inactive
9,CN(Cc1cnc2nc(N)nc(N)c2n1)c1ccc(C(=O)N[C@@H](CCC(=O)O)C(=O)O)cc1,inactive
10,CN(C)CCCN1c2ccccc2CCc2ccc(Cl)cc21,inactive
11,NC(=O)OCC(COC(N)=O)c1ccccc1,inactive
12,Nc1nc2c(ncn2COCCO)c(=O)[nH]1,inactive
13,Cc1ccccc1N1C(=O)c2cc(S(N)(=O)=O)c(Cl)cc2NC1C (stereo not given),inactive
14,CNCCCC1c2ccccc2C=Cc2ccccc21,inactive
15,O=C(c1ccc(OCCN2CCCCC2)cc1)c1c(-c2ccc(O)cc2)sc2cc(O)ccc12,inactive
16,CC(=O)Nc1nnc(S(N)(=O)=O)s1,inactive
17,O=C1c2c(O)ccc(O)c2C(=O)c2c(NCCNCCO)ccc(NCCNCCO)c21,inactive
18,O=C(C1CCCCC1)N1CC(=O)N2CCc3ccccc3C2C1 (stereo not given),inactive

row,Structure (SMILES),outcome
1,CN(C)c1nc(N(C)C)nc(N(C)C)n1,inactive
2,CN1CCN(C2=Nc3ccccc3Oc3ccc(Cl)cc32)CC1,inactive
3,Clc1ccc(C(c2ccccc2Cl)C(Cl)Cl)cc1 (stereo not given),inactive
4,CN1CCN(CCCN2c3ccccc3Sc3ccc(C(F)(F)F)cc32)CC1,inactive
5,Nc1nc(N)c2nc(-c3ccccc3)c(N)nc2n1,inactive
6,CN1CCN(C2=Nc3cc(Cl)ccc3Nc3ccccc32)CC1,inactive
7,N=c1nc(N2CCCCC2)cc(N)n1O,inactive
8,Cc1cn([C@H]2C=C[C@@H](CO)O2)c(=O)[nH]c1=O,inactive
9,Cn1cnc([N+](=O)[O-])c1Sc1ncnc2nc[nH]c12,inactive
10,CC(C)(C)NC(=O)[C@H]1CC[C@H]2[C@@H]3CC[C@H]4NC(=O)C=C[C@]4(C)[C@H]3CC[C@]12C,inactive
11,C[C@](N)(Cc1ccc(O)c(O)c1)C(=O)O,inactive
12,Nc1nnc(-c2cccc(Cl)c2Cl)c(N)n1,inactive
13,NNCCc1ccccc1,inactive
14,CCN(CC)CCOC(=O)C1(C2CCCCC2)CCCCC1,inactive
15,CNCCCN1c2ccccc2CCc2ccccc21,inactive
16,CN(C)CC/C=C1\c2ccccc2COc2ccccc21,inactive
17,NC[C@H](O)c1ccc(O)c(O)c1,inactive
